From PubChem
Most compounds without a hit are left out; they make up all but 3.9% or so of the library.
PK Bst: Pyruvate Kinase; purified pyruvate kinase, luminescence ATP production; ribose 5-phosphate activator present at AC10; Potency, µM; 51,000 compounds, 1.2% hits; AID 361, 2006; in the data active = potency below about 11 µM; inconclusive = mostly about 12 µM to 25 µM;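 the screen sought inhibitors and activators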
GBA mod: Glucocerebrosidase. AID 360, 2006. 48,000 compounds, 1.1% hits. purified enzyme, resorufin glucoside fluorescence (screen aimed at inhibitors), 20 min. Potency, µM; in the data active = potency below about 15 µM; inconclusive = mostly about 16 µM to 33 µM;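 also: the screen sought inhibitors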
Target sequence (P04062 whole entry, looked up): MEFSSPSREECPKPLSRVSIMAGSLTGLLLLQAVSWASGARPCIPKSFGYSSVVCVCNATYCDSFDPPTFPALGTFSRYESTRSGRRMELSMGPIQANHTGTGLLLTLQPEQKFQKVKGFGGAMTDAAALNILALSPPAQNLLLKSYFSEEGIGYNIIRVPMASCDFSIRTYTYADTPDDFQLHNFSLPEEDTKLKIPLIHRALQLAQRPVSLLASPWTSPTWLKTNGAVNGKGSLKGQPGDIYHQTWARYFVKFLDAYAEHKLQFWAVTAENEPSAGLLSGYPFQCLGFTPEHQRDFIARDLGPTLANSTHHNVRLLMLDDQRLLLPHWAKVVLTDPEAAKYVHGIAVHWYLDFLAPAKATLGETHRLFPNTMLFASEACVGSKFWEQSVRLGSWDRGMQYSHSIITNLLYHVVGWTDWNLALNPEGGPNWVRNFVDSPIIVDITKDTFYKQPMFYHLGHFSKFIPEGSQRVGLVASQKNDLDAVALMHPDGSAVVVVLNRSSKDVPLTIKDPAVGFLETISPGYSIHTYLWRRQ
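Compounds titrated against 0.2 nM normal enzyme, 30 uM resorufin beta-D-glucopyranoside substrate, citrate/phosphate buffer with taurocholate and tween-20, pH 5.9. Reaction ran 20 min at room temperature; fluorescence (Ex 548/Em 600) gave AC50.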
ERK AVP inh: qHTS Assay for Inhibitors of the ERK Signaling Pathway using a Homogeneous Screening Assay | AID 995, 2007 | Potency, µM (series often up to 57.5 µM), most hits filed as inhibitors | 72,000 compounds, 0.99% hits | HEK293-V1b, vasopressin-stimulated pERK AlphaScreen; also: nearly all actives have a fitted effect of over 55% in size
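HEK293 cells stably expressing V1b receptor, seeded overnight in 1% FBS, were treated with compounds for 30 min at 37C, then stimulated 5 min with 25 nM vasopressin; phospho-ERK read by AlphaScreen SureFire after lysis.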
Luciferase inh: qHTS Assay for Inhibitors of Firefly Luciferase; purified firefly luciferase, luminescence, 8 min; Potency, µM (doses to about 57.1 µM), most hits filed as inhibitors; 72,000 compounds, 2.2% hits; AID 411, 2009; also: nearly all actives have a fitted effect of over 40% in size
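Here, luciferase activity is measured as luminescence following an 8 min room-temperature reaction at 10 uM ATP, pH 7.2. Every library sample is titrated.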
Large screens that a line does not name were inactive; ! = a repeat was not active. Unless noted, calls follow the shape of the dose curve; as a rule, active = well fitted curve in the direction sought with a large enough effect; inconclusive = small, poorly fitted or top-dose-only effect, or another doubt; inactive = no such curve, though single readings can be large; an effect the other way counts as inactive or inconclusive.

Cc1cc(N2CCCCCC2)nc(-c2ccccc2O)n1	none
CC(=O)c1cccc(NC(=O)Nc2ccc3c(c2)N(C)C(=O)CS3)c1	ERK AVP inh 10µM, Luciferase inh 16µM
C=C(C)Cn1c(SCC#N)nc2ccccc2c1=O	none
O=C1c2c(O)ccc(O)c2C(=O)c2c(NCCNCCO)ccc(NCCNCCO)c21	ERK AVP inh 12.6µM! (no result: PK Bst, GBA mod)
Cc1cccc(/N=C/c2c(O)[nH]c3ccccc23)n1	Luciferase inh 3.98µM (no result: PK Bst, GBA mod)
CC1CCc2c(sc3nc(C4CC4)nc(SCC(=O)NCc4ccco4)c23)C1 (centres undefined)	none (no result: PK Bst)
COC(=O)c1ccc(C(NC(=O)OCc2ccccc2)/C(C)=C/[C@@H](C)C(=O)N2CCN(C)CC2)cc1 (some centres undefined)	none (no result: PK Bst, GBA mod, Luciferase inh)
IC(I)I	none (no result: PK Bst, GBA mod, Luciferase inh)
OCC(O)CO	none (no result: PK Bst, GBA mod, Luciferase inh)
O=C(c1ccco1)N1CCC2(CC1)CN(c1ccccc1)C2	none (no result: PK Bst, GBA mod)
CCCc1c(C(=O)OCC)[nH]c2c1C(=O)CCC2	none (no result: PK Bst, GBA mod)
O=C(NCc1cccs1)c1ccc(N2CCCCC2)nc1	none
CCCC(=O)c1ccc(N2CCN(C(=O)c3ccccc3Br)CC2)c(F)c1	ERK AVP inh 25.1µM (no result: PK Bst, GBA mod)
CN1CCN(S(=O)(=O)c2ccc(NC(=O)c3ccc(F)cc3)cc2)CC1	GBA mod 14
O=C(Nc1cccc(F)c1)N1CC=C(n2c(=O)[nH]c3ccccc32)CC1	ERK AVP inh 20µM
O=C(Cc1ccc2cccnc2c1)c1ccc(O)cc1O	PK Bst 6
Cc1cc(N2CCN(C3CCCC3)CC2)n2nc(C)c(-c3ccccc3)c2n1	none
Oc1c(CN2CCN(c3ccccn3)CC2)cc(Cl)c2cccnc12	ERK AVP inh 32µM
Cc1nc2ccccc2c2oc(C(=O)N3CCN(C(=O)c4ccco4)CC3)cc12	none (no result: PK Bst, GBA mod)
CCCCC(=O)NCCc1c(Cc2ccccc2)[nH]c2ccccc12	none (no result: PK Bst, GBA mod)
CCOC(=O)c1ccc(NC(=O)Nc2ccc3c(c2)OCCO3)cc1	ERK AVP inh 25µM (no result: PK Bst)
N#CCSc1nc2ccc(N3CCCCC3)cc2c(=O)n1Cc1ccccc1	GBA mod 15
CCc1nc(N)c(C#N)c(-c2ccc(OC)c(OC)c2)c1C	none
Brc1ccc(-c2nc(-c3ccccn3)no2)o1	Luciferase inh 3.16µM (no result: PK Bst, GBA mod)
CC(C)=CCC/C(C)=C/CO/N=C1/C[C@@H](O)[C@@H](O)[C@@H]2[C@@H]3C(=O)N(C4CCCCC4)C(=O)[C@H]3CC[C@@H]12	none (no result: PK Bst, GBA mod)
C[C@@H](CN1CCC(Cc2ccccc2)CC1)[C@H](O)c1ccc(O)cc1	ERK AVP inh inconclusive (no result: PK Bst, GBA mod)
COc1cc(C2CC(=O)c3c([nH]c(C(=O)OCCOC(C)C)c3C)C2)cc(OC)c1OC (centres undefined)	ERK AVP inh 3.98µM (no result: PK Bst, GBA mod)
COC(=O)[C@H](C)NC(=O)C/C=C\[C@@H](C)[C@@H](CO)OC	none (no result: PK Bst, GBA mod)
CN1CC[C@@]2(CCCN(C(=O)c3cccn3C)C2)C1	none (no result: PK Bst, GBA mod)
CC1CCCN(c2ccc(C(=O)NCc3cccs3)cn2)C1 (centres undefined)	ERK AVP inh 15.8µM (no result: GBA mod)
Cn1cccc1C(=O)Nc1nc(-c2ccccn2)cs1	Luciferase inh 20µM
COC(=O)Cc1cc(=O)[nH]c(Nc2nc3ccccc3o2)n1	Luciferase inh 15.8µM (no result: PK Bst, GBA mod)
CCc1nc(C)c(C#N)c2cc(OC)c(OC)cc12	ERK AVP inh 25.1µM (no result: PK Bst, GBA mod)
COc1ccc(OC)c(Nc2cc(-c3ccccc3)nc(N)n2)c1	GBA mod inconclusive, ERK AVP inh 10µM
CCN(CC)c1ccc(NC(=O)c2ccc(Br)o2)cc1	ERK AVP inh inconclusive, Luciferase inh 10µM (no result: PK Bst, GBA mod)
O=c1c(-c2ccc(F)cc2)nc2cnc(N3CCNCC3)nc2n1C1CC1	none (no result: PK Bst, GBA mod)
CCCn1cnc2c(c1=O)c1nc3ccccc3nc1n2Cc1ccccc1OC	none
Cc1nnc(SC(C)C(=O)Nc2ccc3c(c2)OCCO3)s1 (centres undefined)	none
CCCCNCC	none (no result: PK Bst, GBA mod, Luciferase inh)
Cc1noc(NS(=O)(=O)c2ccc(NC(=O)CCC3CCCC3)cc2)c1C	GBA mod 15
Clc1ccc(-c2nc(-c3ccccn3)no2)cc1Cl	ERK AVP inh inconclusive, Luciferase inh 3.16µM (no result: PK Bst, GBA mod)
CSc1cccc(NC(=O)COc2ccccc2)c1	none
Cc1ccccc1C(=O)NCc1ccncc1	ERK AVP inh 25µM
CCCOc1ccc(-c2nnc(N)s2)cc1	PK Bst inconclusive, Luciferase inh 13µM (no result: GBA mod, ERK AVP inh)
COc1ccc2[nH]c3nc(SC(C)C)nnc3c2c1	PK Bst 4.5, Luciferase inh 1.6µM
CN(C)c1oc(-c2ccccc2F)nc1C#N	none (no result: PK Bst, GBA mod)
CC(=O)N1CCc2cc(S(=O)(=O)NCCC(=O)Nc3cc(C)cc(C)c3)ccc21	none
CCOc1ccc(CSC2=NCCN2)cc1Cl	GBA mod 8.36
CN(C)c1ncc2nc(-c3ccc(F)cc3)c(=O)n(C3CC3)c2n1	none (no result: PK Bst, GBA mod)
N#Cc1cc(-c2ccccc2)oc1NC(=O)c1ccco1	Luciferase inh 25µM (no result: PK Bst)
CC(C)(C)n1ncc2c(=O)n(CC(=O)OCc3ccccc3)cnc21	PK Bst 0.54, Luciferase inh 0.4µM
CCOC(=O)N1CCN(C(=O)C2COc3ccccc3O2)CC1 (centres undefined)	none (no result: PK Bst, GBA mod)
C/C=C1\CC2C=CC1C2 (centres undefined)	none (no result: PK Bst, GBA mod, Luciferase inh)
C=CCSC1=C(C#N)C(c2ccccc2Cl)CC(=O)N1 (centres undefined)	none (no result: PK Bst, GBA mod)
CCOC(=O)c1[nH]c2c(c1C)C(=O)CC(c1ccc(OC)c(OC)c1)C2 (centres undefined)	none
N#CC(C#N)=c1ccc2c(c1)NC1(CCCCC1)N=2	ERK AVP inh 16µM, Luciferase inh 7.9µM (no result: PK Bst, GBA mod)
COc1cccc(-c2nc3ccc(O)cc3c(=O)o2)c1	PK Bst 11, GBA mod 13, Luciferase inh inconclusive
COc1ccc2[nH]c(=O)c(C(c3nnnn3CC3CCCO3)N3CCc4ccccc4C3)cc2c1 (centres undefined)	GBA mod 14
c1ccc(-c2ccc(N3CCCC4(CCNCC4)C3)cc2)cc1	ERK AVP inh inconclusive (no result: PK Bst, GBA mod)
OC[C@@H]1O[C@@H](n2cnc3c(SCc4ccccc4)ncnc32)[C@@H](O)[C@H]1O	none (no result: PK Bst, GBA mod)
O=c1c(O)c(-c2ccc(O)c(O)c2)oc2c(OC[C@H]3O[C@@H](O)[C@@H](O)[C@H](O)[C@@H]3O)c(O)cc(O)c12	none (no result: PK Bst, GBA mod, ERK AVP inh)
COc1ccc(/C=N\n2nnc3ccccc32)cc1	PK Bst 2.2, Luciferase inh 3.2µM
Cc1nc2ccccc2c2oc(C(=O)N3CCc4ccccc4C3)cc12	ERK AVP inh 7.9µM (no result: PK Bst, GBA mod)
Cc1ccc(-n2c(C)cc(C(=O)CSc3nncs3)c2C)cc1	Luciferase inh 25.1µM
COc1ccc(C2=Nn3c(nnc3-c3ccccc3)SC2)cc1OC	none (no result: GBA mod, ERK AVP inh)
Clc1cccc(Cl)c1Cn1cnc(=NCc2ccco2)c2[nH]cnc21	PK Bst 2.2, ERK AVP inh inconclusive (no result: GBA mod)
CC(C)NC(=O)C1CCCN(c2nnc(-n3cccc3)s2)C1 (centres undefined)	none (no result: PK Bst, GBA mod)
O=C(Nc1cccc(Br)c1)c1cc2ccccc2o1	ERK AVP inh inconclusive, Luciferase inh 7.9µM (no result: PK Bst, GBA mod)
CC(=O)N1CCc2cc(NC(=O)c3ccc(C)cc3)ccc21	PK Bst inconclusive, Luciferase inh 6.31µM
CC(C)C(NC(=O)C1CCCCC1)C(=O)Nc1ccncc1 (centres undefined)	none
